Results taken from PubChem BioAssay (Tox21).
Where “and” joins values, the source holds several entries; their conditions need not be identical. Equal entries are not always repeated. Inconclusive results are not listed. A structure can be active in one record and inactive in another. Calls of active or inactive are those of the source. Unless noted, calls come from the whole dose curve.

What was measured:
[1] = Nuclear factor erythroid 2-related factor 2/antioxidant responsive element (Nrf2/ARE) small molecule agonists: qHTS cell viability counter screen in human keratinocytes (AID 1919968; active = well fitted cell-killing curve with a large enough effect in the repeat runs; note: nearly all actives have a fitted effect of over 55% in size; note: potency is the fitted concentration of half-maximal effect)
Procedure, shortened: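 Cytotoxicity was multiplexed with the Nrf2/ARE luciferase assay in the same wells. Stably transfected HaCaT keratinocytes were treated with test compounds for 23 h at 37 C. Cell viability was then measured by CellTiter-Fluor fluorescence.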

[2] = Nuclear factor erythroid 2-related factor 2/antioxidant responsive element (Nrf2/ARE) small molecule agonists: luciferase reporter gene qHTS assay in human keratinocytes (AID 1919969); note: nearly all actives have a fitted effect of over 35% in size; note: potency is the fitted concentration of half-maximal effect
[3] = target: Gonadotropin-releasing hormone receptor (Homo sapiens) (UniProt P30968); assay: Human gonadotropin-releasing hormone receptor (GnRHR) small molecule agonists, calcium flux assay in GnRHR-HEK293 cells (AID 1920063); note: nearly all actives have a fitted effect of over 35% in size
Procedure, shortened: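 Agonist activity was measured as intracellular calcium flux in HEK293 cells engineered to stably express human GnRHR. After dye loading for 1 hour at 37 C, compounds in DMSO were added and fluorescence was followed for 3 minutes.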

[4] = G protein-coupled receptor (GPCR) small molecule agonists, calcium flux assay: HEK293 wild type cell line counter screen (AID 1920065)
Procedure, shortened: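 Seed cells, incubate 18 h (37 C, 5% CO2); add calcium dye, 1 h at 37 C; pin-transfer compounds, ATP control or DMSO; read fluorescence 480/540 nm each second for 3 min.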

[5] = p53 small molecule agonists, cell-based qHTS assay with human liver microsomes (AID 1963577);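 note: p53 response element beta-lactamase reporter cells with liver microsomes plus NADPH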
Procedure, shortened: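 Steps: plate p53RE-bla cells, incubate 5 h at 37 C; add compound in DMSO; add microsomes (0.5 mg/mL final) and NADPH (0.5 mg/mL final); incubate 16 h at 37 C; add LiveBLAzer, 2 h RT; read fluorescence.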

[6] = p53 small molecule agonists, cell-based qHTS assay with rat liver microsomes (AID 1963578)
Procedure, shortened: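 Metabolic activation is supplied by rat liver microsomes with NADPH (each 0.5 mg/mL final). p53RE-bla cells incubate with compound 16 h at 37 C; reporter activity is measured by LiveBLAzer fluorescence.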

[7] = p53 small molecule agonists, cell-based qHTS assay with human liver microsomes: qHTS cell viability counter screen (AID 1963579); note: nearly all actives have a fitted effect of over 45% in size
Procedure, shortened: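 After the 460/530 nm beta-lactamase read, CellTiter-Glo was added to the same wells and luminescence measured after 30 min at room temperature, giving viability of p53RE-bla cells treated 16 h with compounds plus microsomes and NADPH.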

[8] = p53 small molecule agonists, cell-based qHTS assay with rat liver microsomes: qHTS cell viability counter screen (AID 1963580); note: nearly all actives have a fitted effect of over 45% in size; note: potency is the fitted concentration of half-maximal effect
Procedure, shortened: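 Luminescent ATP readout (CellTiter-Glo, 30 min at room temperature) reports viability of p53RE-bla HCT-116 cells after 16 h at 37 C with test compounds under metabolic activation by rat liver microsomes and NADPH at 0.5 mg/mL final each.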

[9] = p53 small molecule agonists, cell-based qHTS assay: qHTS cell viability counter screen (AID 1963581); note: nearly all actives have a fitted effect of over 45% in size
Procedure, shortened: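 Viability was counter-screened in parallel with the p53 agonist reporter by measuring intracellular ATP luminescence in the same HCT-116 p53RE-bla wells after 16 h compound treatment at 37 C.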

[10] = p53 small molecule agonists, cell-based qHTS assay (AID 1963582; active = well fitted activation curve with a large enough effect in the signal ratio in the repeat runs, not every such curve was filed as active; the % refers to the signal ratio)
Procedure, shortened: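 Cells carrying a p53-responsive bla reporter are treated with test compounds for 16 h at 37 C; beta-lactamase activity is then detected with LiveBLAzer B/G FRET substrate after 2 h at room temperature.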

[11] = target: 5-hydroxytryptamine receptor 2A (Homo sapiens) (UniProt P28223); assay: 5-hydroxytryptamine receptor 2A (HTR2A) small molecule antagonists, cell-based qHTS assay (AID 1963586); note: nearly all actives have a fitted effect of over 45% in size
Procedure, shortened: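 CHO cells stably expressing human HTR2A were plated for 18 h at 37 C, then loaded with calcium dye for 1 h. Compounds were preincubated 5 min at room temperature before DOI (4 nM solution) was added. Kinetic fluorescence was read for 3 min.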

[12] = target: 5-hydroxytryptamine receptor 2A (Homo sapiens) (UniProt P28223); assay: 5-hydroxytryptamine receptor 2A (HTR2A) small molecule agonists, cell-based qHTS assay (AID 1963587); note: nearly all actives have a fitted effect of over 30% in size
Procedure, shortened: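 HTR2A-CHO cells, plated 18 h at 37 C/5% CO2, dye-loaded 1 h at 37 C; compounds in DMSO added by pin tool (agonist mode). Intracellular calcium flux read as kinetic fluorescence on FDSS over 2 min at 1 s intervals.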

[13] = target: Muscarinic acetylcholine receptor M1 (Homo sapiens) (UniProt P11229); assay: Cholinergic receptor muscarinic 1 (CHRM1) small molecule antagonists, cell-based qHTS assay (AID 1963588); note: nearly all actives have a fitted effect of over 40% in size; note: potency is the fitted concentration of half-maximal effect
Procedure, shortened: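 Compounds were tested at 15 concentrations in three independent runs. Dye-loaded CHRM1-CHO cells were exposed 5 min at room temperature before stimulation by acetylcholine added at 50nM. Intracellular calcium was read kinetically on FDSS for 3 min.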

[14] = target: Muscarinic acetylcholine receptor M1 (Homo sapiens) (UniProt P11229); assay: Cholinergic receptor muscarinic 1 (CHRM1) small molecule agonists, cell-based qHTS assay (AID 1963589); note: nearly all actives have a fitted effect of over 35% in size; note: potency is the fitted concentration of half-maximal effect
Procedure, shortened: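 Cells were plated and incubated 18 h at 37 C/5% CO2, loaded with calcium dye for 1 h at 37 C, then treated with compounds in DMSO. Fluorescence was recorded kinetically at 1 sec intervals.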

[15] = cAMP Responsive Elements (CRE) small molecule agonists, cell-based qHTS assay (AID 1963590)
Procedure, shortened: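 Cells carrying a CRE-driven beta-lactamase reporter (HEK 293T) are seeded, incubated overnight (18 h), and treated with test compounds for 3 h at 37 C; reporter activity is then detected with a FRET substrate after 2 h at room temperature.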

[16] = cAMP Responsive Elements (CRE) small molecule antagonists, cell-based qHTS assay (AID 1963591; active = well fitted inhibition curve with a large enough effect in the signal ratio in the repeat runs, not every such curve was filed as active; the % refers to the signal ratio)
Procedure, shortened: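 Cells (CRE-bla HEK 293T, DMEM with 10% dialyzed FBS and 25 mM HEPES) are seeded and incubated 18 h. Compounds are added with NKH477 agonist at 0.25 uM final for 3 h, then FRET substrate for 2 h.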

[17] = target: Beta-2 adrenergic receptor (Homo sapiens) (UniProt P07550); assay: Adrenergic beta2 receptor (ADRB2) small molecule antagonists, cell-based qHTS assay (AID 1963592); note: series mostly up to about 92 µM; nearly all actives have a fitted effect of over 50% in size
Procedure, shortened: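 Assay format: CHO-ADRB2 cells, 18-20hr seeding at 37C/5% CO2, then compound plus 1nM isoproterenol agonist mix for 0.5hr RT. Homogeneous time-resolved fluorescence cAMP detection after 1hr, expressed as 665/615 nm ratio.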

[18] = target: Beta-2 adrenergic receptor (Homo sapiens) (UniProt P07550); assay: Adrenergic beta2 receptor (ADRB2) small molecule agonists, cell-based qHTS assay (AID 1963593);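 note: CHO cells stably overexpressing human ADRB2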
Procedure, shortened: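 CHO cells stably over-expressing ADRB2 were plated overnight at 37C, then dosed with compounds plus a stimulation mix containing 100uM IBMX and 25uM Ro-20-1724 for 0.5hr at room temperature. cAMP was measured by HTRF competition, 1hr.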

[19] = target: D(2) dopamine receptor (Homo sapiens) (UniProt P14416); assay: Dopamine D2 receptor (DRD2) small molecule agonists, cell-based qHTS assay (AID 1963594); note: nearly all actives have a fitted effect of over 35% in size
Procedure, shortened: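 HEK293 cells stably expressing DRD2 were cultured 24 h at 37 C, then given Ro20-1724 (0.1 mM final) and compounds for 10 min at room temperature. NKH477 (200nM) was then added for 30 min. cAMP was read by HTRF.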

[20] = target: D(2) dopamine receptor (Homo sapiens) (UniProt P14416); assay: Dopamine D2 receptor (DRD2) small molecule antagonists, cell-based qHTS assay (AID 1963595; active = well fitted inhibition curve with a large enough effect in the signal ratio in the repeat runs, with a control signal flat; the % refers to the signal ratio)
Procedure, shortened: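 HEK293 cells stably expressing DRD2 were preincubated with 0.1 mM Ro20-1724, then with compound for 10 min at room temperature. Cells were stimulated with 200 nM NKH477 plus 12 nM quinpirole for 30 min, and cAMP was read by HTRF.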

Measured: Potency

Chain of Gonadotropin-releasing hormone receptor (Homo sapiens) (P30968 whole entry, looked up): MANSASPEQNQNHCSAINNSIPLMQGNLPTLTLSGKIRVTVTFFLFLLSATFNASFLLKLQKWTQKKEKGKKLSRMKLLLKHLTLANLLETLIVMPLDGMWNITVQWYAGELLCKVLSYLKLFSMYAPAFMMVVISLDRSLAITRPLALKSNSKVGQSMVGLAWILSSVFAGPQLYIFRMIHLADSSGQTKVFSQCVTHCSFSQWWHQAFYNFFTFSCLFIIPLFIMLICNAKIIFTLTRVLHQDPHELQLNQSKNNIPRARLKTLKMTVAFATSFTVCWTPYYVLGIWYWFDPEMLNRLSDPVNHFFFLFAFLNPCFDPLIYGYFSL
Chain of Beta-2 adrenergic receptor (Homo sapiens) (P07550 whole entry, looked up): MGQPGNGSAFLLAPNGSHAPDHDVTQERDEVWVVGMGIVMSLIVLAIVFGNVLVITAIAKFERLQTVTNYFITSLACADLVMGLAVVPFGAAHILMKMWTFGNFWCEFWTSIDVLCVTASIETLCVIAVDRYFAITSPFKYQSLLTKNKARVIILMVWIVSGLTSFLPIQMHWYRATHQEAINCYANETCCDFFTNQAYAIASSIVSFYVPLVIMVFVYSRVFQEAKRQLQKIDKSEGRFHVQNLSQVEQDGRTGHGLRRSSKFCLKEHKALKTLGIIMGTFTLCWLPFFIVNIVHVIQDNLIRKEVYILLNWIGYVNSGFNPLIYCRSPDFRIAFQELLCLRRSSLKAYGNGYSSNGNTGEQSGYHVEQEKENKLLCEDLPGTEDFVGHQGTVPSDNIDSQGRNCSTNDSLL
Chain of Muscarinic acetylcholine receptor M1 (Homo sapiens) (P11229 whole entry, looked up): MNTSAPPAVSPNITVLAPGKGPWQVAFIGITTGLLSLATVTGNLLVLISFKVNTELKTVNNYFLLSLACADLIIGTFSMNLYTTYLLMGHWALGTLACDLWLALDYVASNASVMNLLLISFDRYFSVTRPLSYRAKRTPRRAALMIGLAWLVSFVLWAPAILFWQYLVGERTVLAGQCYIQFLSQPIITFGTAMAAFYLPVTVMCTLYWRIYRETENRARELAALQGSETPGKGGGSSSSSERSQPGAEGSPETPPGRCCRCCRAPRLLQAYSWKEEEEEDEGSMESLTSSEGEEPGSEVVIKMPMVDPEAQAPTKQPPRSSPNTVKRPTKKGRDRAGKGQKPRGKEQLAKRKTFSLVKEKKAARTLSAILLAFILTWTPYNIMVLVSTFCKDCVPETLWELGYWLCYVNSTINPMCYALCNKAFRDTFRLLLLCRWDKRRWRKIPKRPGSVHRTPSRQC
Chain of D(2) dopamine receptor (Homo sapiens) (P14416 whole entry, looked up): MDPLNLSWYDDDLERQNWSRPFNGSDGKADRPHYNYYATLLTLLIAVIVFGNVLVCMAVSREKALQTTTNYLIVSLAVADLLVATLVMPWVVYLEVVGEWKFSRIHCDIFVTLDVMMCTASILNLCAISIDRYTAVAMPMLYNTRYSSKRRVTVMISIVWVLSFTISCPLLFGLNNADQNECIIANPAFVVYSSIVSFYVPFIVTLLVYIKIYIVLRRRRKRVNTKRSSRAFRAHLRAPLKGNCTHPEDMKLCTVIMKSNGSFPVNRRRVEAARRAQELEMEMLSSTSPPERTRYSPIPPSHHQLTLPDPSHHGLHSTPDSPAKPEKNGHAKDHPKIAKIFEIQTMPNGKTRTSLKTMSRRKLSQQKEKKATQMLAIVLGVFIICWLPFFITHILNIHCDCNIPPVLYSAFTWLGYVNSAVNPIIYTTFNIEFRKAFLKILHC
Chain of 5-hydroxytryptamine receptor 2A (Homo sapiens) (P28223 whole entry, looked up): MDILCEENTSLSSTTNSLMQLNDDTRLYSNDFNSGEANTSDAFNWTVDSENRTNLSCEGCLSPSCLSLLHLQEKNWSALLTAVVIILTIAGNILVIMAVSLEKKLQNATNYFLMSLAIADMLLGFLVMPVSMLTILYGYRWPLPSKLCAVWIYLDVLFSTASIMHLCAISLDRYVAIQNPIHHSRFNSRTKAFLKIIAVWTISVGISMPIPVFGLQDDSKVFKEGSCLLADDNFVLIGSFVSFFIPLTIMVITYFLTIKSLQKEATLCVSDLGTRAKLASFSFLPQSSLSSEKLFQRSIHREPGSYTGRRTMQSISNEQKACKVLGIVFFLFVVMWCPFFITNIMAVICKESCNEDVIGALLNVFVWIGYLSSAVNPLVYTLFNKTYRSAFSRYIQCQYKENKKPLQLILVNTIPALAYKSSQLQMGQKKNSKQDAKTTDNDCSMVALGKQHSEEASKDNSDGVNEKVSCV

CCOC(=O)NNc1nncc2ccccc12
inactive: all assays above

CCCCCCCCCCCCc1ccccc1
61.2 µM (active) and inactive: [2]
inactive: all other assays above

Cc1cnc(NC(=O)C2=C(O)c3ccccc3S(=O)(=O)N2C)s1
not listed: [3] | [11] | [12] | [13] | [14] | [16] | [19]
inactive: all other assays above

CCc1ccc(O)cc1
not listed: [6]
inactive: all other assays above

COC1=CC(=O)C[C@@H](C)[C@]12Oc1c(Cl)c(OC)cc(OC)c1C2=O
inactive: [1] | [2] | [3] | [7] | [8] | [15] | [16] | [17] | [18] | [19] | [20]

C=C(C#N)C(=O)OCC
inactive and 68.6 µM (active): [2]
not listed: [3] | [13] | [19]
inactive: all other assays above

CC1=C(/C=C/C(C)=C/C=C/C(C)=C/CO)C(C)(C)CCC1
active: [2] 69.4 µM and 72.3 µM
not listed: [4] | [10] | [15] | [16] | [18]
inactive: all other assays above

COc1ccc(C(=O)c2ccccc2O)c(O)c1
not listed: [6] | [18]
inactive: all other assays above

O=C(OCC1CCC2OC2C1)C1CCC2OC2C1 (stereo not given)
not listed: [3] | [18]
inactive: all other assays above

Cc1ccc(C)c(S(=O)(=O)O)c1
not listed: [7] | [9] | [15]
inactive: all other assays above

CC1=CC(=O)CC(C)(C)C1
16.7 µM (active) and inactive: [8]
2.5 µM (active) and inactive: [1]
not listed: [3] | [20]
inactive: all other assays above

CCCCCCCCCCCCCC[N+](C)(C)C
active: [1] 52.7 µM and 38.5 µM and 2.37 µM | [13] 941 nM and 818 nM | [14] 10.7 µM
not listed: [3] | [11] | [12] | [15] | [16]
inactive: all other assays above

CC(O)CC(C)(C)O (stereo not given)
not listed: [3]
inactive: all other assays above
